# Test results: PubChem BioAssay (NCI)
# Compounds without any hit were thinned out: in the full panel of roughly 83,000, 20% have a hit.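 Testing used 96-well plates and a 48-hour single-concentration exposure. Example: -40 means 40% of the starting cells died.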 Unmarked numbers belong to inactive results. The source made the active and inactive calls. How the source made its calls: active means growth percent below 10; inactive means the rest.
# How the values were obtained:
# Assay in all cases: NCI-60 one-dose screen, 48 h (100 = growth as untreated, 0 = no growth, -100 = all killed)
# Settings in all cases: 10 µM unless noted
# [1] = tested on: HCT-15 colon
# [2] = tested on: HT29 colon
# [3] = tested on: SNB-19 CNS
# [4] = tested on: U251 CNS
# [5] = tested on: PC-3 prostate
# [6] = tested on: SK-MEL-5 melanoma
# [7] = tested on: UACC-62 melanoma
# [8] = tested on: LOX IMVI melanoma
# [9] = tested on: SK-MEL-28 melanoma
# [10] = tested on: SNB-75 CNS
SMILES,growth [1],growth [2],growth [3],growth [4],growth [5],growth [6],growth [7],growth [8],growth [9],growth [10]
O=C(/C=C/c1ccc(C(F)(F)F)cc1)c1ccc(Nc2nc(NCCO)nc(NCCO)n2)cc1,45.5%,5.46% (active),56.7%,-21.2% (active),48.7%,76.5%,79.1%,-44.2% (active),94.9%,
N#Cc1c(-c2ccccc2)cc(-c2ccccc2)n(CCCCC(=O)O)c1=O,71.3%,99.8%,96.1%,93.3%,93.1%,93.7%,80.6%,88.2%,89.5%,
O=C(CSc1ncc(-c2ccccc2)n1-c1ccccc1)Nc1ccc(-c2nc3ccccc3s2)cc1,69%,38.1%,90.4%,24.7%,80%,75.7%,87.3%,63.5%,80%,
Nc1nc(Nc2ccccc2SSc2ccccc2Nc2nc(N)nc(-c3cccc(Cl)c3)n2)nc(-c2cccc(Cl)c2)n1,69.8%,104%,96.1%,78.5%,83.9%,95.5%,86.2%,61.7%,102%,
Cc1sc2nc(N3CCCCC3)[nH]c(=O)c2c1C,103%,88.6%,92.4%,92.4%,76.4%,96.9%,97.5%,99%,103%,
Clc1ccc2[nH]cc(-c3cncn3CCc3ccccc3)c2c1,51%,57.3%,71.1%,57.9%,46.7%,10.8%,57.4%,70%,69.8%,
O=c1c2c(=NCCCN3CCCC3)cc3c(=O)n(CCCN4CCCC4)c(=O)c4c(NCCCN5CCCC5)cc(c(O)n1CCCN1CCCC1)c2c4-3,12.9%,-7.75% (active),7.13% (active),1.98% (active),11.7%,-66% (active),-52.2% (active),-7.8% (active),-42.3% (active),
COc1ccc2c(c1)c(CC(=O)[Se]C)c(C)n2C(=O)c1ccc(Cl)cc1,14.9%,2.05% (active),24%,14.9%,24.2%,-63.9% (active),33.6%,-69.5% (active),-7.85% (active),
CC(=O)Nc1c(Cl)cc2c(c1Cl)Cc1ccccc1-2,99.9%,,101%,92.4%,86.9%,97.3%,84.8%,87.9%,124%,94.7%
N#Cc1ccc(-c2csc(Nc3ccc4nc5n(c(=O)c4c3)CCC5)n2)cc1,98.2%,105%,98.1%,96%,110%,97.4%,100%,101%,104%,
c1ccc(-c2n(Cc3ccc4ccccc4c3)cc[n+]2Cc2ccc3ccccc3c2)cc1,15.2%,,-32.4% (active),-93.5% (active),-58.8% (active),-98.4% (active),-80% (active),-92.5% (active),-84.2% (active),-29.5% (active)
Oc1ccc(/C=N/Nc2nc3ccccc3s2)c(O)c1,30.9%,,52.5%,25.4%,32.5%,40.8%,35.8%,21.3%,50.7%,28.5%
O=C(Nc1cccc(-n2cc(-c3ccncc3)c(-c3cc(O)cc(Cl)c3)n2)c1)Nc1ccc(Cl)c(Cl)c1,-25.3% (active),,30.8%,-56.5% (active),-1.66% (active),-53% (active),-61.8% (active),-84.7% (active),,4.08% (active)
O=[N+]([O-])c1ccc(NS(=O)(=O)c2ccc(Cl)c(Cl)c2)cc1,88.7%,102%,70.1%,,66.5%,40.2%,38.8%,93.3%,78.4%,
CN1C(=O)C(C2=NN(C=O)C(c3ccc(F)cc3)C2)C(=O)N(C)C1=O (stereo not drawn),101%,,92.4%,92.3%,78.7%,102%,100%,90.4%,111%,93.5%
CCN1CCN(c2nc(NNC(=O)Cc3ccccc3)nc(N3CCN(C(c4ccccc4)c4ccccc4)CC3)n2)CC1,22.9%,-7.32% (active),84.2%,19.1%,63.7%,2.68% (active),84.7%,-54.9% (active),92.6%,
COc1ccc(C(=O)/C=C/c2ccc(C)cc2)cc1OC,46.9%,,70.3%,27.7%,51%,74%,68.1%,48.6%,87.4%,64.9%
COc1cc(-c2nnc(-c3nc(-c4cc(OC)c(OC)c(OC)c4)n4ccccc34)o2)ccc1N,64.5%,,77.7%,64.2%,69%,56.1%,60.9%,56.3%,97.8%,75%
CNc1nc(NC2CCCC2)nc(Sc2ccc(OC)cc2)n1,24.8% [100 µM],,40.4% [100 µM],25.8% [100 µM],-7.58% [100 µM] (active),11.6% [100 µM],25.1% [100 µM],22.4% [100 µM],46.4% [100 µM],48.9% [100 µM]
c1ccc(-c2nc(Nc3nccnn3)c3ccccc3n2)cc1,98.2%,98.8%,93.6%,,101%,99.1%,87.8%,96%,103%,
O=c1[nH]c(SCc2ccccc2)nc2nc(Nc3ccc(NC(=S)Nc4ccccc4)cc3)nc(-c3ccc(O)cc3O)c12,108%,115%,86.9%,,82.6%,101%,87.9%,98%,94.3%,
CN(C)c1ccc(-c2nc3ncc(Br)cc3o2)cc1,115%,,91%,100%,83.3%,99.8%,87.3%,98.4%,,103%
CN1CCN(CCCCCN=c2cc3c(=O)n(CCCCCN4CCN(C)CC4)c(=O)c4c(NCCCCCN5CCN(C)CC5)cc5c(O)n(CCCCCN6CCN(C)CC6)c(=O)c2c5c4-3)CC1,107%,,3.84% (active),2.35% (active),12.6%,44.3%,21.9%,1.9% (active),-34.8% (active),-8.4% (active)
O=C1OC(Oc2ccccc2)(c2ccccc2)c2ccccc21 (stereo not drawn),99.7%,,115%,91.4%,91.2%,112%,100%,89.2%,127%,97.2%
CCc1nn2c(-c3ccc(Cl)cc3C)c(-c3cc(OC)c(OC)c(OC)c3)nc2s1,69.8%,,56.8%,89.7%,64.1%,70.3%,60%,77.1%,,3.79% (active)
CCOC(=O)c1sc(NC(=O)COc2ccc(/C=C3\CCc4cc(OC)ccc4C3=O)cc2)nc1C,102%,85.8%,96.1%,91.2%,79.5%,,95.2%,-88.1% (active),118%,
COc1cnc2c(c1)C(=O)c1c-2n(CCCN2CCCC2)c(=O)c2cc(F)ccc12,-18.9% (active),-31.2% (active),19.7%,-19% (active),9.68% (active),,-27.8% (active),-69.7% (active),27.4%,
COc1ccccc1-n1c(-c2ccc(O)cc2C)cn2c3c(=O)[nH]c(=O)n(C)c3nc12,98.4%,,117%,97.6%,77.1%,81.5%,76.6%,72.6%,104%,7.76% (active)
Oc1c(Cl)cc(Cl)c(Cl)c1Cc1c(O)c(Cl)cc(Cl)c1Cl,11.5%,,23%,15%,-6.08% (active),-72.7% (active),2.95% (active),26.2%,22.4%,46.9%
